{"source": "PubChem BioAssay (Tox21)", "note": "Results filed as inconclusive are left out. The source made the active and inactive calls. Calls follow the shape of the dose curve; as a rule, active = well fitted cell-killing curve with a large enough effect in the repeat runs; inconclusive = weak or mixed curves; inactive = flat fitted curve, though single readings scatter. % is scaled to controls: 0 for no effect and ±100 for the full control effect.", "data": [{"assay": "qHTS assay to identify small molecule antagonists of the TGF-beta/Smad signaling pathway - cell viability counter screen (AID 1346824); also: nearly all actives have a fitted effect of over 50% in size", "settings": "SBE-bla HEK293T viability, CellTiter-Glo luminescence; series mostly up to 76.8 µM; viability change, negative = cytotoxic: at the top concentration", "from_the_text": "U.S. Tox21 Program National Center for Advancing Translational Sciences [NCATS] NIH Chemical Genomics Center [NCGC] U.S. Environmental Protection Agency [EPA] National Institutes of Environmental Health Sciences [NIEHS] National Toxicology Program [NTP] U.S. Food and Drug Administration [FDA] Tox21 Assay Overview: Transforming growth factor beta (TGF-beta) superfamily consists of a large number of structurally related dimeric proteins that act as hormones or local mediators in regulating a wide range of biological functions. This superfamily includes TGF-betas themselves, the bone morphogenetic proteins (BMPs) and the activins. These ligands induce oligomerization of serine/threonine receptor kinases and phosphorylate the cytoplasmic signaling molecules of Smad protein family. CellSensor SBE-bla HEK 293T cell line (Life Technologies, Carlsbad, CA), responsive to TGF-beta was used to screen Tox21 10K compound library for identification of agonists/antagonists of the Smad signaling pathway. This cell line contains a beta-lactamase reporter gene under control of the Smad binding element (SBE) stably integrated into HEK 293T cells. Also cytotoxicity of the compounds was tested in parallel by measuring the cell viability using CellTiter-Glo assay system in the same wells.\nTox21 Assay Protocol Summary: SBE-bla HEK 293T cells were dispensed at 4,000/well in 5 uL of assay medium into black wall/clear-bottom 1536-well plates using a Multidrop Combi (ThermoFisher Scientific, Waltham, MA) dispenser. After the assay plates were incubated at 37 C and 5% CO2 for an overnight, 23 nL of compounds dissolved in DMSO, positive controls or DMSO only was transferred to the assay plate by a Pintool station (Kalypsys, San Diego, CA). Compound transfer was followed by the addition of 1 uL of 0.25 ng/mL TGF-beta1 or assay buffer using two separate tips of Flying Reagent Dispenser (FRD, Aurora Discovery, San Diego, CA). The assay plates were incubated at 37 C and 5% CO2 for 5 hr. One uL of LiveBLAzer B/G FRET substrate (Life Technologies) was added using a Flying Reagent Dispenser (FRD, Aurora Discovery, San Diego, CA) and the plates were incubated at room temperature for 2 hr. Fluorescence intensity (405 nm excitation, 460 nm and 530 nm emissions) was measured using an Envision plate reader (PerkinElmer, Shelton, CT). For cytotoxicity read, 4 uL of CellTiter-Glo reagent (Promega Corporation, Madison, WI) was added to each well of the assay plates using FRD. After 30 min incubation at room temperature, the luminescence intensity was measured using ViewLux plate reader (PerkinElmer).", "values": [{"smiles": "CC(CO)(CO)CO", "viability change, negative = cytotoxic": "14.7% (inactive)"}, {"smiles": "CC(C)CCOC(=O)c1ccccc1", "viability change, negative = cytotoxic": "13.3% (inactive)"}, {"smiles": "c1ccc(-c2nn[nH]n2)cc1", "viability change, negative = cytotoxic": "-5.3% (inactive)"}, {"smiles": "COC(=O)/C=C\\C(=O)O", "viability change, negative = cytotoxic": "-5.47% (inactive)"}, {"smiles": "CCC/C=C(\\C=O)CC", "viability change, negative = cytotoxic": "-11.9% (inactive)"}, {"smiles": "CC1=C(C(=O)O)N2C(=O)[C@@H](NC(=O)[C@H](N)c3ccccc3)[C@H]2SC1", "viability change, negative = cytotoxic": "1.86% [at 35.3 µM] (inactive)"}, {"smiles": "Cc1ccc2c(c1)C(=O)c1ccccc1C2=O", "viability change, negative = cytotoxic": "0.0172% (inactive)"}, {"smiles": "CC(=O)Nc1ccc(OC(=O)c2ccccc2OC(C)=O)cc1", "viability change, negative = cytotoxic": "7.88% [at 35.3 µM] (inactive)"}, {"smiles": "CC(=O)CC(=O)OC(C)(C)C", "viability change, negative = cytotoxic": "7.29% (inactive)"}, {"smiles": "CCCCCCCCCOC(=O)CCCCC(=O)OCCCCCCC", "viability change, negative = cytotoxic": "13.5% (inactive)"}, {"smiles": "CCOCCOCC", "viability change, negative = cytotoxic": "-1.26% (inactive)"}, {"smiles": "C/C(CC(C)C)=N\\O", "viability change, negative = cytotoxic": "-0.41% (inactive)"}, {"smiles": "CCCCCCC1(C)CCC(=O)O1", "note": "(stereo not given)", "viability change, negative = cytotoxic": "16.9% (inactive)"}, {"smiles": "CCOC(CN1CCN(CC(C)C(=O)c2ccccc2)CC1)c1ccccc1", "note": "(stereo not given)", "viability change, negative = cytotoxic": "-0.107% [at 15.8 µM] (inactive)"}, {"smiles": "ONc1ccccc1", "viability change, negative = cytotoxic": "-0.292% (inactive)"}, {"smiles": "OC1OCCOC1O", "note": "(stereo not given)", "viability change, negative = cytotoxic": "-11.6% (inactive)"}, {"smiles": "CCCCCC/C=C/C(=O)OC", "viability change, negative = cytotoxic": "7.83% (inactive)"}, {"smiles": "NCC1(Cc2noc(=O)[nH]2)CCCCC1", "viability change, negative = cytotoxic": "2.98% (inactive)"}, {"smiles": "CCNC(=O)NCc1cccc(Cl)c1", "viability change, negative = cytotoxic": "0.213% [at 35.3 µM] (inactive)"}, {"smiles": "CCO", "viability change, negative = cytotoxic": "0.142% (inactive)"}, {"smiles": "CN(C)CCCO[C@@H]1[C@H]2OC(C)(C)O[C@H]2O[C@@H]1C(O)CO", "note": "(stereo not given in full)", "viability change, negative = cytotoxic": "16.5% [at 35.3 µM] (inactive)"}, {"smiles": "CC/C(C)=N\\O[Si](C)(O/N=C(\\C)CC)O/N=C(\\C)CC", "viability change, negative = cytotoxic": "0.463% (inactive)"}, {"smiles": "CC(=O)CCC1=C(C)CCCC1(C)C", "viability change, negative = cytotoxic": "8.93% (inactive)"}, {"smiles": "NCc1ccc(S(N)(=O)=O)cc1", "viability change, negative = cytotoxic": "-1.07% [at 35.3 µM] (inactive)"}, {"smiles": "CC(=O)O[Si](C)(OC(C)=O)OC(C)=O", "viability change, negative = cytotoxic": "-3.18% (inactive)"}, {"smiles": "CCC(C)C(C)=O", "note": "(stereo not given)", "viability change, negative = cytotoxic": "3.79% (inactive)"}, {"smiles": "COC(=O)CCCCC(CCSS/C(CCO)=C(\\C)N(C=O)Cc1cnc(C)nc1N)SC(C)=O", "note": "(stereo not given)", "viability change, negative = cytotoxic": "2.52% [at 35.3 µM] (inactive)"}, {"smiles": "C=C(C)[C@@H]1CC=C(C)C(=O)C1", "viability change, negative = cytotoxic": "5.47% (inactive)"}, {"smiles": "CC1c2ccccc2CN1NC(=O)c1ccc(Cl)c(S(N)(=O)=O)c1", "note": "(stereo not given)", "viability change, negative = cytotoxic": "7.76% [at 35.3 µM] (inactive)"}, {"smiles": "OCC1CCC(CO)CC1", "note": "(stereo not given)", "viability change, negative = cytotoxic": "7.05% (inactive)"}, {"smiles": "COc1cc2c(cc1OC)C(=O)C(CC1CCN(Cc3ccccc3)CC1)C2", "note": "(stereo not given)", "viability change, negative = cytotoxic": "-9% [at 35.3 µM] (inactive)"}, {"smiles": "COC(C)(OC)OC", "viability change, negative = cytotoxic": "1.66% (inactive)"}, {"smiles": "CN(C)CC/C=C1/c2ccccc2COc2ccc(CC(=O)O)cc21", "viability change, negative = cytotoxic": "0.106% [at 35.3 µM] (inactive)"}, {"smiles": "COc1ccc2c(c1)c1c3n2CCN(C)C3=NCC1", "viability change, negative = cytotoxic": "3.41% [at 35.3 µM] (inactive)"}, {"smiles": "CN(C)CCCCl", "viability change, negative = cytotoxic": "0.662% (inactive)"}, {"smiles": "CC(C)CO", "viability change, negative = cytotoxic": "1.8% (inactive)"}, {"smiles": "CCN1CCCC1CN", "note": "(stereo not given)", "viability change, negative = cytotoxic": "12.8% [at 35.3 µM] (inactive)"}, {"smiles": "CN1C[C@@H]2C[C@H]1CN2c1cc2c(cc1F)c(=O)c(C(=O)O)cn2C1CC1", "viability change, negative = cytotoxic": "1.45% [at 15.8 µM] (inactive)"}, {"smiles": "OC[C@H]1O[C@@H](O[C@@H]2[C@@H](CO)O[C@](O)(CO)[C@H]2O)[C@H](O)[C@@H](O)[C@H]1O", "viability change, negative = cytotoxic": "-1.94% [at 35.3 µM] (inactive)"}, {"smiles": "C=CCCCC", "viability change, negative = cytotoxic": "4.78% (inactive)"}]}]}
